# Laboratory results taken from PubChem BioAssay AID434962 (The Scripps Research Institute Molecular Screening Center, 2010).
# Screen size: about 320,000 compounds; about 1,300 (0.41%) were called active. The list comes from a sample in which actives are over-represented; it also holds similar structures and randomly drawn compounds. Unmarked numbers belong to inactive results.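 The calls were made as follows: active = percent inhibition above the average of all tested compounds plus 3 SD, set per screening campaign (cut at about 16% in these data); inactive = the rest.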
# Biological target: Insulin-degrading enzyme (Homo sapiens) (UniProt P14735)
# Experiment: cellular IDE Abeta-cleavage inhibition – fluorescence polarization, HEK cells, FAbetaB substrate, primary screen (AID 434962);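 also: IDE supplied by intact live HEK cells; FP after avidin binding of uncleaved biotin substrate so inhibition keeps polarization high; 0% = DMSO wells and 100% = 60 µM reference IDE inhibitor Ii1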
# Details: at 5.59 µM, stronger effect = higher value
# Sequence of Insulin-degrading enzyme (Homo sapiens) (P14735 whole entry, looked up): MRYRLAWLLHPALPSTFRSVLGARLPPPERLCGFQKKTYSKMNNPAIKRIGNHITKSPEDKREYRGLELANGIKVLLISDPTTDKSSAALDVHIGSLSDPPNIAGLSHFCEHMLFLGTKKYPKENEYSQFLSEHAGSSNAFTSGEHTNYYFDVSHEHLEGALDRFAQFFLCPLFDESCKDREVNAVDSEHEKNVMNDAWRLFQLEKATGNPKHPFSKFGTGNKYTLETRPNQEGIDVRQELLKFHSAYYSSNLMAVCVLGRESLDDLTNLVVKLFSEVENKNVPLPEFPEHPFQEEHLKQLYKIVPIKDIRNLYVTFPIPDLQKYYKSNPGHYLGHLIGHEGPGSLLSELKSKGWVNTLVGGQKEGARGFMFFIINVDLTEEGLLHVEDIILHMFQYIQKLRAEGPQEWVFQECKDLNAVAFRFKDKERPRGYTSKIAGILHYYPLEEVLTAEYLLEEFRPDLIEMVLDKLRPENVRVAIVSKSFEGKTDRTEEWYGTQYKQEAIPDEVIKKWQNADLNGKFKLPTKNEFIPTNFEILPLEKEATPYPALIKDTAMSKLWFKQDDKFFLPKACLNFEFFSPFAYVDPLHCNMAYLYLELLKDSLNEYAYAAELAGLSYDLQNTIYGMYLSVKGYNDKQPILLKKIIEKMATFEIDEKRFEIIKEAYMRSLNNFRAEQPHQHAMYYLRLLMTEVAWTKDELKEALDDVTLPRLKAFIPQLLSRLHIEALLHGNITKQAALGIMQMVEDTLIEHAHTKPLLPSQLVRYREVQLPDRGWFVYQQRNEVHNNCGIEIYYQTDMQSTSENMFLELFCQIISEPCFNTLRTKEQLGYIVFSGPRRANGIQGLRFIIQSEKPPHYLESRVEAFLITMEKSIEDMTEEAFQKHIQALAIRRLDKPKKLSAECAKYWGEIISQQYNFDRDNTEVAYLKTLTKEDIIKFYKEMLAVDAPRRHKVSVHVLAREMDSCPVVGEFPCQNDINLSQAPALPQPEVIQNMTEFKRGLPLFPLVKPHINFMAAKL
row,SMILES,inhibition
1,CCN1/C(=C\c2ccc3ccccc3[n+]2CC)Sc2cc(C)ccc21,73.9% (active)
2,COc1ccc(N=C(C)c2sc3ccccc3c2O)cc1,41.2% (active)
3,COc1ccc(C)cc1NC(=O)c1cc(-c2ccccc2)nc2c1cnn2C(C)C,1.05%
4,Cc1cc(C(=O)NCCc2ccc(Cl)cc2)c(C)o1,-1.15%
5,O=C(O)c1ccccc1C(=O)NC1=NN(c2ccccc2)CC1,-0.6%
6,Cc1nnc(Sc2nc3c(c(=O)[nH]c(=O)n3C)n2Cc2ccccc2)s1,1.7%
7,COc1ccc(Br)cc1C(=O)Nc1cccc(C)c1C,2.56%
8,CCN(CC(=O)NCc1ccc(F)cc1)S(=O)(=O)c1ccc(Cl)s1,7.4%
9,CS(=O)(=O)N(Cc1ccccc1)c1ccc(C(=O)NN=C2CCCCCC2)cc1,18.7% (active)
10,Cn1c(NC(=O)c2ccco2)c(-c2ccccc2Cl)c(=O)c2ccccc21,-1.57%
11,COC(=O)c1cc(C(=O)OCC(=O)Nc2cc(C)on2)cc([N+](=O)[O-])c1,0.35%
12,CCC(C)N(C(=O)COC(=O)c1nc(Cl)ccc1Cl)C1CCS(=O)(=O)C1 (configuration not stated),1.33%
13,CCc1ccccc1N(CC(=O)N1CCN(c2ccccc2F)CC1)S(C)(=O)=O,-4%
14,Cc1cccn2c(=O)c(/C=C(\C#N)C(N)=O)c(N3CCCCCC3)nc12,15.9%
15,COc1ccc(N(C(=O)c2cccnc2)S(=O)(=O)c2ccc(OC)c(OC)c2)cc1,-4.14%
16,Cc1ccc(NC(=S)NC(=O)c2ccc(-c3ccccc3)cc2)cc1,0.29%
17,O=C(/C=C/c1ccccc1)Oc1coc(CSc2ncccn2)cc1=O,4.39%
18,CC(=O)Nc1ccc(S(=O)(=O)N2CCN(CCCOc3cc(C)ccc3C)CC2)cc1,-1.56%
19,CCN1CCCC1CNC(=O)c1cc2cc(OC)c(OC)cc2[nH]1 (configuration not stated),1.37%
20,CCCCOC(=O)c1ccc(NC(c2ccc(C)cc2)P(=O)(OC)OC)cc1 (configuration not stated),7.2%
21,O=C(NCCC1CCCCN1S(=O)(=O)c1ccccc1)C(=O)NCC1CCCO1 (configuration not stated),3.94%
22,COc1cccc(CNC(=O)C2CCCN(c3ncnc4c3nc3n4CCCCC3)C2)c1 (configuration not stated),8.69%
23,Cc1cccc(OCC(O)CN2CCN(CCN3C(=O)c4cccc5cccc(c45)C3=O)CC2)c1C (configuration not stated),-8.18%

row,SMILES,inhibition
1,COc1cccc(OC)c1C(=O)Nc1sc2c(c1C(N)=O)CCCC2,0.41%
2,COC(=O)c1sccc1-n1cccc1C(=O)C(=O)N1CCCCC1,-0.4%
3,C=CCn1c(SCCOc2ccc(OC)cc2)nnc1C(NC(=O)c1ccc(OC)cc1)C(C)C (configuration not stated),0.39%
4,O=C(C1=C[C@H](c2coc3ccccc3c2=O)C[C@H](OCc2ccc(CO)cc2)O1)N1CCOCC1,4.19%
5,CC1=CC(C)(C)Nc2ccc(OC(=O)C(Cc3ccccc3)N3C(=O)C4CCCCC4C3=O)cc21 (configuration not stated),-5.52%
6,Cc1cccc(CSc2ccc(-c3cccs3)nn2)c1,4.68%
7,CCOc1cc(C(=O)Nc2ncccn2)cc(OCC)c1OCC,-0.15%
8,Nc1c(C(=O)c2cccs2)sc2nsc(SCCN3CCCCC3)c12,23% (active)
9,Cc1ccccc1-n1c(C)cc(/C=N/NC(=O)c2ccc(CN3CCOCC3)cc2)c1C,-1.59%
10,CN1C(=O)/C(=C/C=C2\SCCN2C)OC1=S,25.2% (active)
11,O=C(OCC(=O)N1CCCCC1)c1ccc(OC(F)(F)F)cc1,7.21%
12,Cc1cc(Cl)ccc1OCCCC(=O)NCc1ccncc1,22.1% (active)
13,Cc1ccc2c(c1)c1ncn(CCC3=CCCCC3)c(=O)c1n2C,4.46%
14,O=C(Cn1nnc2ccccc2c1=O)Nc1cc(C(F)(F)F)ccc1N1CCOCC1,6.97%
15,Cc1cc(Cl)ccc1OCCCC(=O)Nc1cccc(-n2cnnn2)c1,6.2%
16,CC(=O)c1ccc(S(=O)(=O)Nc2ccc(-c3ccc4nncn4n3)cc2)cc1,2.89%
17,CCOc1cc2c(Cl)ncnc2c(OCC)c1OCC,17.1% (active)
18,N#C/C(=C\c1ccc(O)c(O)c1)C(=O)NCc1ccccc1,30.2% (active)
19,Cc1[nH]c2ccccc2c1/C=C(/C#N)C(=O)NC(C)C,-1.7%
20,COc1ccc(N2CCN(C(=O)/C(C#N)=C/c3ccccc3)CC2)cc1,17.7% (active)
21,OC(c1nc2ccc(F)cc2[nH]1)C(O)c1nc2ccc(F)cc2[nH]1 (configuration not stated),6.32%
22,O=C(C1CCN(S(=O)(=O)Cc2ccccc2)CC1)N1CCCc2ccccc21,0.11%
23,COc1ccc(N2CCN(Cc3ccc(Br)s3)CC2)cc1,-4.53%

row,SMILES,inhibition
1,Oc1ccc(N=Cc2sc3ccccc3c2Cl)cc1,0.23%
2,O=C(C1=C[C@H](c2coc3ccccc3c2=O)C[C@H](OCc2ccc(CO)cc2)O1)N1CCN(Cc2ccccc2)CC1,18.4% (active)
3,C=CCN1C(=O)C2(OCCCO2)c2cccc(Cl)c21,1.02%
4,Cc1ccc(CSCC(=O)N(C)CC(=O)Nc2cccc(F)c2)cc1,5.39%
5,Fc1ccc2[nH]c3c(N4CCSCC4)ncnc3c2c1,17.6% (active)
6,O=C(c1cccnc1)N(c1cc2sc(=O)oc2c2ccccc12)S(=O)(=O)c1ccccc1,20.4% (active)
7,N#C/C(=C/c1ccc(N2CCCCC2)o1)C(=O)NCCc1c[nH]c2ccccc12,151% (active)
8,COc1ccc(CNC(=O)/C(C#N)=C/c2cccc(OC)c2OC)cc1,2.96%
9,CC1CCCCN1S(=O)(=O)CCNC(=O)c1ccccc1 (configuration not stated),1.88%
10,CC(C)OCCCNC(=S)N1CCC(C(=O)c2ccc3c(c2)OCCO3)CC1,7.22%
11,Cc1ccccc1Nc1nnc(SCC(=O)c2cc3ccccc3o2)s1,18.7% (active)
12,CS(=O)(=O)N(Cc1ccc(Cl)cc1)c1ccc(C(=O)NCCSCc2ccco2)cc1,2.58%
13,C=CCC1=C/C(=C\c2c(N)n3nc(CC(=O)N4CCOCC4)sc3nc2=O)C=C(OC)C1=O,68.9% (active)
14,Cc1c(CN2CC[C@@H](N3CCN(c4ccccn4)CC3)[C@H](O)C2)[nH]c2ccc(F)cc12,-1.68%
15,O=C(C1=C[C@H](c2ccc(C(F)(F)F)cc2)C[C@H](OCc2ccc(CO)cc2)O1)N1CCN(Cc2ccccc2)CC1,-1%
16,Cc1cc([N+](=O)[O-])c(N2CCC[C@@H]2C(=O)O)c([N+](=O)[O-])c1,3.34%
17,Cc1ccccc1CSc1nnc(-c2ccccc2)c(=O)[nH]1,0.38%
18,O=C(COc1ccc(S(=O)(=O)N2CCOCC2)cc1Cl)N1CCOCC1,0.54%
19,O=C(CCN1C(=O)COc2ccccc21)NCCCN1CCN(c2ccc(F)cc2)CC1,-5.39%
20,CCc1ccc(N(CC(=O)NCc2cccnc2)S(=O)(=O)c2ccccc2)cc1,8.22%
21,CN1/C(=c2/s/c(=C3/C(=O)N(c4ccccc4)NC3=Nc3ccccc3)n(C)c2=O)C(C)(C)c2ccccc21,27% (active)
22,CCCCN(C(=O)CSCC(=O)Nc1ccc(OC)cc1)c1c(N)n(CCC)c(=O)[nH]c1=O,-1.31%
23,Nc1nc(Br)c2ccccc2c1-c1ccc(F)cc1,-4.68%

row,SMILES,inhibition
1,COc1ccccc1C(=O)OCC(=O)Nc1cccc(S(=O)(=O)NC2=NCCCCC2)c1,0.13%
2,O=[N+]([O-])c1ccc(N(CCO)Cc2ccccc2)c([N+](=O)[O-])c1,0.66%
3,Cc1cccc(-n2c(Cc3cc(=O)[nH]c(=O)[nH]3)nnc2SCC(=O)Nc2cccc(C(F)(F)F)c2)c1,18.2% (active)
4,O=C(CSc1ncnc2sccc12)N1CCN(C(=O)c2cccs2)CC1,3.13%
5,FC(F)(F)Oc1ccc(-c2cn3cccnc3n2)cc1,6.48%
6,COc1ccc(/C=C2\SC(=S)N(CCC(=O)Nc3cccc(C(=O)O)c3)C2=O)cc1OC,1.95%
7,O=C(NC1CCCC1)C(=O)c1c[nH]c2ccccc12,3.35%
8,NC(=O)c1c(Nc2nc3c(F)cccc3s2)sc2c1CCCC2,24.3% (active)
9,CCOc1cc(-c2conc2N)cc(OCC)c1OCC,0.37%
10,CNC(=O)c1ccsc1NC(=O)c1ccc(S(=O)(=O)N2CCOCC2)cc1,6.05%
11,CN(c1ccccc1)c1ccc(/C=c2\s/c(=C(/C#N)C(=O)C(C)(C)C)n(Cc3ccco3)c2=O)cc1,31% (active)
12,Cc1cccc(N2CCN(C(=O)c3cccc(N4C(=O)C5C6C=CC(C6)C5C4=O)c3)CC2)c1C (configuration not stated),44.4% (active)
13,Cc1ccc(S(=O)(=O)N2CCN(C(=O)COC(=O)CNC(=O)c3ccc(C(C)(C)C)cc3)CC2)c(C)c1,1.73%
14,O=Cc1c(Nc2ccccc2Cl)nc2ccccn2c1=O,-3.69%
15,CCN(C(=O)CSc1nnnn1-c1ccc(OC)cc1)C1CCS(=O)(=O)C1 (configuration not stated),-3.64%
16,Cc1ccc(S(=O)(=O)N2CCN(CC(=O)N/N=C/c3ccc(Br)s3)CC2)cc1,2.15%
17,Cc1ccccc1NC(=O)Cc1nc(COC(=O)c2ccc(C(F)(F)F)cc2)cs1,7.39%
18,Cc1cc(OCC(=O)N2CCN(c3ncccn3)CC2)ccc1Cl,-0.8%
19,CCOC(=O)CNC(=O)/C(=C\c1ccc(F)cc1)NC(=O)c1ccccc1,-3%
20,CCOc1ccc(N(CC(=O)NCCOc2ccccc2OC)S(=O)(=O)c2ccccc2)cc1,4.02%
21,CCOC(=O)/C(C#N)=C/c1ccc(N2CCN(Cc3ccccc3)CC2)cc1,3.39%
22,O=C(O)c1ccccc1CSc1nc2ccccc2s1,-2.6%
23,COc1cccc(-n2c(Cc3cc(=O)[nH]c(=O)[nH]3)nnc2SCC(=O)Nc2ccccc2)c1,2.57%
